# Measurements from the supplement of paper PMC10037445.
# Where “and” joins values, the source holds several entries; their conditions need not be identical. Identical values can stand only once. Over roughly 2,900 compounds, “NF-kB SEAP reporter activity, fold change vs agonist alone” has its median near 0.99; the highest 2% begin near 2.6. Only a selection was taken, and the highest values are over-represented in it overall.
# Legend:
# [1] = test system: RAW-Dual; assay: NF-kB SEAP reporter activity, fold change vs agonist alone; cytotoxicity flag (confluency mask): not cytotoxic; higher = enhanced NF-kB activity
# Outline: (§1)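 Cytotoxic wells were those whose IncuCyte confluency was below 70% of agonist controls in both mask sets. The cells were RAW-Dual macrophages at 50,000 cells/well in DMEM on 384-well plates, dosed with 50 nL of library stock by pin tool, stimulated with a PRR agonist 1 h later, and kept at 37 °C, 5% CO2 for 20 hours. IRF and NF-κB reporter activity, as fold change over agonist-alone wells, came from supernatant read by QuantiLuc luminescence and QuantiBlue absorbance, respectively.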
# [2] = test system: RAW-Dual; assay: NF-kB SEAP reporter activity, fold change vs agonist alone; higher = enhanced NF-kB activity
# Outline: as §1
# [3] = test system: RAW-Dual; assay: NF-kB SEAP reporter activity, fold change vs agonist alone; cytotoxicity flag (confluency mask): cytotoxic (confluency <70% of control); higher = enhanced NF-kB activity
# Outline: as §1
# [4] = agonist: ODN 1826 (TLR9) 0.5 ug/mL
# [5] = agonist: Pam2CSK4 (TLR2/6) 0.1 ug/mL
# [6] = agonist: Pam3CSK4 (TLR2/1) 0.1 ug/mL
# [7] = library stock concentration (final ~1000-fold dilution): 10 mM, cytotoxicity flag (confluency mask): not cytotoxic, agonist: Imiquimod (TLR7) […]
# [8] = library stock concentration (final ~1000-fold dilution): 10 mM, cytotoxicity flag (confluency mask): not cytotoxic, agonist: MPLA (TLR4) […]
smiles,measurement,setting,value
Cc1cc(Nc2cc(N3CCN(C)CC3)nc(/C=C/c3ccccc3)n2)n[nH]1.O=C(O)C(O)C(O)C(=O)O (library stock concentration (final ~1000-fold dilution): 10 mM),NF-kB SEAP reporter activity,[1]; agonist: LPS (TLR4) 0.1 ug/mL,0.407
same,NF-kB SEAP reporter activity,[1]; [4],0.191
same,NF-kB SEAP reporter activity,[1]; [5],0.297
same,NF-kB SEAP reporter activity,[1]; [6],0.279
Cc1cc(Nc2cc(N3CCN(C)CC3)nc(/C=C/c3ccccc3)n2)n[nH]1.O=C(O)C(O)C(O)C(=O)O,NF-kB SEAP reporter activity,[2]; [7],0.89
same,NF-kB SEAP reporter activity,[2]; [8],0.85
CNC(C)C(=O)NC(C(=O)N1CCCC1c1nc(C(=O)c2ccc(F)cc2)cs1)C1CCCCC1 (stereo not given),NF-kB SEAP reporter activity,"[2]; library stock concentration (final ~1000-fold dilution): 10 mM, cytotoxicity flag (confluency mask): cytotoxic (confluency <70% of control), agonist: Imiquimod (TLR7) […]",1.16
same,NF-kB SEAP reporter activity,"[2]; library stock concentration (final ~1000-fold dilution): 10 mM, cytotoxicity flag (confluency mask): cytotoxic (confluency <70% of control), agonist: MPLA (TLR4) […]",0.714
CNC(C)C(=O)NC(C(=O)N1CCCC1c1nc(C(=O)c2ccc(F)cc2)cs1)C1CCCCC1 (stereo not given) (library stock concentration (final ~1000-fold dilution): 10 mM),NF-kB SEAP reporter activity,[3]; agonist: LPS (TLR4) 0.1 ug/mL,0.436
same,NF-kB SEAP reporter activity,[3]; [4],0.764
same,NF-kB SEAP reporter activity,[3]; [5],0.902
same,NF-kB SEAP reporter activity,[3]; [6],0.517
O=c1cc(-c2ccc(O)cc2)oc2cccc(O)c12 (library stock concentration (final ~1000-fold dilution): 10 mM),NF-kB SEAP reporter activity,[1]; agonist: LPS (TLR4) 0.1 ug/mL,1.55
same,NF-kB SEAP reporter activity,[1]; [4],1.15
same,NF-kB SEAP reporter activity,[1]; [5],1.09
same,NF-kB SEAP reporter activity,[1]; [6],1.82
O=c1cc(-c2ccc(O)cc2)oc2cccc(O)c12,NF-kB SEAP reporter activity,[2]; [7],1.07
same,NF-kB SEAP reporter activity,[2]; [8],1.37
O=C(O)CSc1nnc(Br)n1-c1ccc(C2CC2)c2ccccc12 (library stock concentration (final ~1000-fold dilution): 10 mM),NF-kB SEAP reporter activity,[1]; agonist: LPS (TLR4) 0.1 ug/mL,1.32
same,NF-kB SEAP reporter activity,[1]; [4],1.01
same,NF-kB SEAP reporter activity,[1]; [5],1.24
same,NF-kB SEAP reporter activity,[1]; [6],1.18
CC(C)(C)C(=O)Oc1ccc(S(=O)(=O)Nc2ccccc2C(=O)NCC(=O)O)cc1,NF-kB SEAP reporter activity,[2]; [7],0.966
O=C(O)CSc1nnc(Br)n1-c1ccc(C2CC2)c2ccccc12,NF-kB SEAP reporter activity,[2]; [8],0.983
CC(C)(C)C(=O)Oc1ccc(S(=O)(=O)Nc2ccccc2C(=O)NCC(=O)O)cc1 (library stock concentration (final ~1000-fold dilution): 10 mM),NF-kB SEAP reporter activity,[1]; agonist: LPS (TLR4) 0.1 ug/mL,1.36 and 1.08
same,NF-kB SEAP reporter activity,[1]; [4],0.906 and 0.939
same,NF-kB SEAP reporter activity,[1]; [5],1.39 and 1
same,NF-kB SEAP reporter activity,[1]; [6],0.652 and 1.02
O=C(O)CSc1cc(NS(=O)(=O)c2ccc(Br)cc2)c2ccccc2c1O,NF-kB SEAP reporter activity,[2]; [7],1.12
same,NF-kB SEAP reporter activity,[2]; [8],2.21
O=C(O)CSc1cc(NS(=O)(=O)c2ccc(Br)cc2)c2ccccc2c1O (library stock concentration (final ~1000-fold dilution): 10 mM),NF-kB SEAP reporter activity,[1]; agonist: LPS (TLR4) 0.1 ug/mL,3.16
same,NF-kB SEAP reporter activity,[1]; [4],1.31
same,NF-kB SEAP reporter activity,[1]; [5],1.24
same,NF-kB SEAP reporter activity,[1]; [6],2.31
CSCCNc1nc(SCCC(F)(F)F)nc2c1ncn2C1OC(COP(=O)(O)OP(=O)(O)C(Cl)(Cl)P(=O)(O)O)C(O)C1O (stereo not given) (library stock concentration (final ~1000-fold dilution): 10 mM water),NF-kB SEAP reporter activity,[1]; agonist: LPS (TLR4) 0.1 ug/mL,1.15
same,NF-kB SEAP reporter activity,[1]; [4],1.26
same,NF-kB SEAP reporter activity,[1]; [5],1.18
same,NF-kB SEAP reporter activity,[1]; [6],0.935
CSCCNc1nc(SCCC(F)(F)F)nc2c1ncn2C1OC(COP(=O)(O)OP(=O)(O)C(Cl)(Cl)P(=O)(O)O)C(O)C1O (stereo not given),NF-kB SEAP reporter activity,"[2]; library stock concentration (final ~1000-fold dilution): 10 mM water, cytotoxicity flag (confluency mask): not cytotoxic, agonist: Imiquimod (TLR7) […]",0.972
same,NF-kB SEAP reporter activity,"[2]; library stock concentration (final ~1000-fold dilution): 10 mM water, cytotoxicity flag (confluency mask): not cytotoxic, agonist: MPLA (TLR4) […]",1.04
CCC1OC(=O)C(C)C(OC2CC(C)(OC)C(O)C(C)O2)C(C)C(OC2OC(C)CC(N(C)C)C2O)C(C)(O)CC(C)C(=O)C(C)C(O)C1(C)O.N#CS (stereo not given) (library stock concentration (final ~1000-fold dilution): 10 mM),NF-kB SEAP reporter activity,[1]; agonist: LPS (TLR4) 0.1 ug/mL,1.06
same,NF-kB SEAP reporter activity,[1]; [4],0.88
same,NF-kB SEAP reporter activity,[1]; [5],1.07
same,NF-kB SEAP reporter activity,[1]; [6],1.08
CCC1OC(=O)C(C)C(OC2CC(C)(OC)C(O)C(C)O2)C(C)C(OC2OC(C)CC(N(C)C)C2O)C(C)(O)CC(C)C(=O)C(C)C(O)C1(C)O.N#CS (stereo not given),NF-kB SEAP reporter activity,[2]; [8],1.07
COc1cc(CCC(O)CC(O)CCc2ccc(O)c(OC)c2)ccc1O (stereo not given) (library stock concentration (final ~1000-fold dilution): 10 mM),NF-kB SEAP reporter activity,[1]; agonist: LPS (TLR4) 0.1 ug/mL,1.41
same,NF-kB SEAP reporter activity,[1]; [4],1.15
same,NF-kB SEAP reporter activity,[1]; [5],1.08
same,NF-kB SEAP reporter activity,[1]; [6],1.06
COc1cc(CCC(O)CC(O)CCc2ccc(O)c(OC)c2)ccc1O (stereo not given),NF-kB SEAP reporter activity,[2]; [7],1.04
same,NF-kB SEAP reporter activity,[2]; [8],1.05
COC1=CC(c2cc3ccccc3[nH]2)=N/C1=C\c1[nH]c(C)cc1C.CS(=O)(=O)O (library stock concentration (final ~1000-fold dilution): 10 mM),NF-kB SEAP reporter activity,[1]; agonist: LPS (TLR4) 0.1 ug/mL,8.62
same,NF-kB SEAP reporter activity,[1]; [4],1.9
same,NF-kB SEAP reporter activity,[1]; [5],2.55
same,NF-kB SEAP reporter activity,[1]; [6],3.87
COC1=CC(c2cc3ccccc3[nH]2)=N/C1=C\c1[nH]c(C)cc1C.CS(=O)(=O)O,NF-kB SEAP reporter activity,[2]; [7],1.4
same,NF-kB SEAP reporter activity,[2]; [8],2.78
CCOC(=O)COc1ccc(/C=C2\SC(=S)NC2=O)cc1OC,NF-kB SEAP reporter activity,[2]; [7],0.985
same,NF-kB SEAP reporter activity,[2]; [8],1.1
CCOC(=O)COc1ccc(/C=C2\SC(=S)NC2=O)cc1OC (library stock concentration (final ~1000-fold dilution): 10 mM),NF-kB SEAP reporter activity,[1]; agonist: LPS (TLR4) 0.1 ug/mL,1.04
same,NF-kB SEAP reporter activity,[1]; [4],0.889
same,NF-kB SEAP reporter activity,[1]; [5],0.889
same,NF-kB SEAP reporter activity,[1]; [6],1.1
CCOC(=O)C1=CCCCC1S(=O)(=O)Nc1ccc(F)cc1Cl (stereo not given),NF-kB SEAP reporter activity,"[2]; library stock concentration (final ~1000-fold dilution): .1 mM, cytotoxicity flag (confluency mask): not cytotoxic, agonist: Imiquimod (TLR7) […]",1.2
same,NF-kB SEAP reporter activity,"[2]; library stock concentration (final ~1000-fold dilution): .1 mM, cytotoxicity flag (confluency mask): not cytotoxic, agonist: MPLA (TLR4) […]",0.252
CCOC(=O)C1=CCCCC1S(=O)(=O)Nc1ccc(F)cc1Cl (stereo not given) (library stock concentration (final ~1000-fold dilution): .1 mM),NF-kB SEAP reporter activity,[1]; agonist: LPS (TLR4) 0.1 ug/mL,0.288
same,NF-kB SEAP reporter activity,[1]; [4],1.09
same,NF-kB SEAP reporter activity,[1]; [5],1.36
same,NF-kB SEAP reporter activity,[1]; [6],1.39
CS(=O)(=O)O.CS(=O)(=O)O.N=C(N)Nc1ccc(C(=O)Oc2ccc3cc(C(=N)N)ccc3c2)cc1,NF-kB SEAP reporter activity,[2]; [7],1.01
same,NF-kB SEAP reporter activity,[2]; [8],1.02
CS(=O)(=O)O.CS(=O)(=O)O.N=C(N)Nc1ccc(C(=O)Oc2ccc3cc(C(=N)N)ccc3c2)cc1 (library stock concentration (final ~1000-fold dilution): 10 mM),NF-kB SEAP reporter activity,[1]; agonist: LPS (TLR4) 0.1 ug/mL,1.08
same,NF-kB SEAP reporter activity,[1]; [4],1.05
same,NF-kB SEAP reporter activity,[1]; [5],1.02
same,NF-kB SEAP reporter activity,[1]; [6],0.924
